Measured values published in PubChem BioAssay AID693 (University of Pittsburgh Molecular Library Screening Center, 2007).
In all, about 97,000 compounds went through this assay and about 130 (0.13%) were called active. The full list was thinned out, with actives kept by preference. Values without a mark were called inactive. No stated cut-off is given here; in the data, active means inhibition above about 34% (passing the limit was not always enough); inactive means the rest.

The molecules below were run against Serine/threonine-protein kinase PLK1 (Homo sapiens) (UniProt P53350) (assay: blockers of phosphopeptide binding to Plk1 PBD – biochemical, fluorescence polarization, primary screen (AID 693)). Conditions: active compounds read high,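 tested at about 20 µM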.
Sequence of Serine/threonine-protein kinase PLK1 (Homo sapiens) (P53350 whole entry, looked up): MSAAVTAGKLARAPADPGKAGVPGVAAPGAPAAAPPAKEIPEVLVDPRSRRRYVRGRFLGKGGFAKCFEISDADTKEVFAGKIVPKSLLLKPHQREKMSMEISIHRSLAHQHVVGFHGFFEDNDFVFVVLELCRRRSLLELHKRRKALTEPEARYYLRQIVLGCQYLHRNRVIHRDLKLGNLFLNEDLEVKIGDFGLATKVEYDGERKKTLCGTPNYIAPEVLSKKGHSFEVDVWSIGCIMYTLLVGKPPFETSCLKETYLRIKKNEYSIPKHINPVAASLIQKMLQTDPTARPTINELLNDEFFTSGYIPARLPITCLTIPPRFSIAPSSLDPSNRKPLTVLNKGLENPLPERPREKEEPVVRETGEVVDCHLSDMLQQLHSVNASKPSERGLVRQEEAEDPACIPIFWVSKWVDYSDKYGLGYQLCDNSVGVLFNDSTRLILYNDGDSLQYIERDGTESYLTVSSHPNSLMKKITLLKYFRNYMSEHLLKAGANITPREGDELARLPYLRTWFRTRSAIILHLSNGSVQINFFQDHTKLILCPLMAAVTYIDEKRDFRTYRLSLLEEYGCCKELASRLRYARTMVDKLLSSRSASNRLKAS

Row | SMILES | inhibition
1 | O=C(NCCOc1ccccc1)c1ccccc1 | -20.9%
2 | Cc1ccc(S(=O)(=O)Oc2ccc(/C=N/NC(=O)c3c(Cl)cnn3C)cc2)cc1 | 14.5%
3 | CCOC(=O)CNC(=O)CSc1nc2cccnc2n1CC | 7.16%
4 | Cc1nc2cc(NC(=O)NCc3ccccc3)ccc2o1 | -8.52%
5 | CC(C)(C)NS(=O)(=O)c1ccc(NC(=O)NC2CCCCC2)cc1 | -21.3%
6 | CCOC(=O)C1CSC(CC(=O)Nc2ccc(OCC)cc2)C(=O)N1 (stereo unspecified) | 13.9%
7 | COc1ccc(C(=O)Nc2nc(-c3ccc(OC)cc3)c(-c3ccc([N+](=O)[O-])cc3)s2)cc1 | -2.13%
8 | CO/N=C(/CS(=O)(=O)c1ccc(Br)cc1)c1ccc(OC)cc1 | 2.77%
9 | Cc1[nH]c(=O)c(C(=O)/C=C/c2ccccc2)c2c1CCCC2 | -8.98%
10 | O=C(N/N=C/c1ccc(O)c(O)c1)C1c2ccccc2Oc2ccccc21 | -30.1%
11 | O=C(CCCn1c(SCC(=O)c2ccccc2)nc2ccccc2c1=O)NCC1CCCO1 (stereo unspecified) | 8.37%
12 | CC(C)OC(=O)c1c(NC(=O)c2ccco2)sc2c1CCCC2 | -34.8%
13 | COc1ccc(-c2nn(-c3ccccc3)cc2C(=O)Nc2nccs2)cc1OC | 3.37%
14 | CCCn1nnnc1NC(=O)COc1ccc(Cl)cc1C | 12.8%
15 | Cc1cc2nnc(SCC(=O)N3CCN(c4ccccc4)CC3)n2c(N)n1 | -15.4%
16 | COc1ccc(OC)c(-n2nnnc2SCC(=O)Nc2cc(C)ccc2OC)c1 | -6.45%
17 | CC(C)(C)NC(=O)Cn1cnc([N+](=O)[O-])n1 | -13.3%
18 | O=C(CNS(=O)(=O)c1ccc(Br)s1)N1CCN(C(=O)c2ccco2)CC1 | -13%
19 | O=C(NCCCN1CCOCC1)c1cnn2c(-c3ccccc3)cc(-c3ccccc3)nc12 | -14.2%

Row | SMILES | inhibition
20 | COC(=O)c1ccccc1NC(=O)Cc1ccccc1OC | 12.5%
21 | Cc1ccc(OC(=O)c2ccccc2C(=O)OCC(F)(F)C(F)F)cc1 | -16.7%
22 | Clc1ccc(-c2cc(COc3ccccc3)no2)cc1Cl | -15.4%
23 | COc1cc(C(=S)N2CCOCC2)cc(OC)c1OC(=O)c1cc([N+](=O)[O-])cc([N+](=O)[O-])c1 | -2.97%
24 | COc1ccc(C2CC(=O)Nc3cc(C)c(C)cc32)c(OC)c1OC (stereo unspecified) | 3.42%
25 | Cn1c(N)c(C(=O)COC(=O)C23CC4CC(CC(C4)C2)C3)c(=O)n(C)c1=O | -3.11%
26 | CNC(=O)/C(=C\C=C\c1ccccc1)NC(=O)c1ccc([N+](=O)[O-])cc1 | -9.26%
27 | N#CC1=C(N)N(c2ccc(F)cc2)C(=O)C1 | 5.37%
28 | COc1ccc(C)cc1NC(=O)CCC(=O)Nc1nnc(C(F)(F)F)s1 | 19%
29 | CC(C)OC(=O)CN1C(=O)C(=O)c2ccccc21 | -13.6%
30 | C/C(=N\NC(=O)c1ccc(C)cc1)C1C(=O)c2ccccc2C1=O | -15.6%
31 | CN(CC(=O)Nc1cccc2c1CCCC2)S(=O)(=O)c1ccc(Cl)cc1 | -30%
32 | Cc1ccc(NC(=O)N2CCC(O)(c3cccnc3)CC2)cc1 | 2.21%
33 | Cn1c(Cn2nnc3ccccc32)nnc1SCC(=O)c1ccccc1F | -16.2%
34 | O=C(CSCc1ccc(Cl)cc1)N1CCN(Cc2ccc3c(c2)OCO3)CC1 | -16.3%
35 | CC(=O)NS(=O)(=O)c1ccc(NC(=O)/C=C/c2ccccc2Cl)cc1 | 18.9%
36 | O=C(Cc1ccc(S(=O)(=O)N2CCCC2)s1)NC1CCCCCC1 | -9.65%
37 | O=C(CCn1c(SCC(=O)c2ccccc2)nc2ccccc2c1=O)NCc1ccc(F)cc1 | 4.81%
38 | Oc1ccc2ccc3cccc[n+]3c2c1 | 61.2% (active)

Row | SMILES | inhibition
39 | O=C(Nc1ccc(Cl)cc1)c1cc2nc(C3CC3)cc(C(F)(F)F)n2n1 | 6.19%
40 | CN1CC(c2ccccc2)C2(COc3ccccc3C2=O)C12C(=O)Nc1ccccc12 (stereo unspecified) | 5%
41 | CC1(C)CC(=O)C=C(NCCCNC2CCCCC2)C1 | -8.28%
42 | Cc1ccc2[nH]c(=O)c(CN(CCCN(C)C)C(=O)Nc3cccc(Cl)c3)cc2c1 | 3.64%
43 | O=C(c1ccco1)N1CCN(C(=O)C2CCCN(S(=O)(=O)c3cccc4nsnc34)C2)CC1 (stereo unspecified) | -29.8%
44 | O=C(Nc1cc2c3c(c1)C1CCCC1CN3CC1CCCC21)c1ccc([N+](=O)[O-])cc1 (stereo unspecified) | -24.1%
45 | COc1ccc(CCN(C(=O)COc2ccccc2)c2nc(-c3ccccc3)cs2)cc1OC | -9.73%
46 | COC(=O)c1ccc(Cc2ccccc2)o1 | -14.5%
47 | C/C(=N\NS(=O)(=O)c1cccc([N+](=O)[O-])c1)c1cc2ccccc2o1 | 22%
48 | CC(=O)Nc1ccccc1OC(=O)N1CCOCC1 | 7.14%
49 | CC(=O)c1sc(NC(=O)c2cccc3ccccc23)nc1C | -23.4%
50 | Cc1c(NC(=O)CCCOc2ccccc2)cccc1[N+](=O)[O-] | 6.93%
51 | Cn1cnc([N+](=O)[O-])c1Sc1ccccc1 | -10.6%
52 | COCCCn1c(SCc2cccc(OC)c2)nc2cc(OC)c(OC)cc2c1=N | -12.2%
53 | O=C1CCN(C(=O)Nc2ccccc2)N1 | 11.2%
54 | COc1ccc(NC(=O)Cn2c(-c3ccc(OC)cc3)cn(-c3ccc(C)cc3)c2=O)cc1 | 4.16%
55 | CCC(C)n1c(-c2cc(OC)c(OC)c(OC)c2)nc2nc3ccccc3nc21 (stereo unspecified) | 14.5%
56 | COc1cccc(N2CCN(C(=O)Nc3ccc4c(c3)NC(=O)CO4)CC2)c1 | 16.5%
